Screening results deposited in PubChem BioAssay by several laboratories.
A selection: hits, their analogues and other compounds. The true share with any hit is near 2.7%.
MRP-1 activ: MRP-1 activation | H69AR cells + doxorubicin, viability rescue, CellTiter-Glo | viability increase, % at 10 µM | 140,000 compounds, 0.61% hits;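 active = viability gain under doxorubicin at or above a set limit, the compound median plus 3 SD, cut at about 4.7% in these data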;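 note: MRP-1 overexpressing cells given doxorubicin 25 µM after compound pretreatment; 18-22 h compound pretreatment then 72 h with doxorubicin before readout; 0% = doxorubicin-only wells and 100% = vehicle-treated cells without doxorubicin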
ERb coact inh: blocks coactivator binding to human estrogen receptor beta. AID 633. 86,000 compounds, 1.3% hits. Q92731. TR-FRET ER-beta LBD / SRC1-Cy5 peptide binding; receptor agonist-loaded with 1 µM estradiol. inhibition, % at 25.6 µM;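 active = compounds whose percent inhibition of the receptor-coactivator binding signal exceeds about 50% in the single-dose screen, limit read from the data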;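 note: 0% = receptor plus peptide wells without compound and 100% = peptide-only wells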
ERa coact pot: ER-alpha (human) coactivator binding potentiation | TR-FRET ERalpha-LBD/SRC-Cy5 coactivator binding, 2 h; 100 = basal binding, no effect | P03372 | coactivator binding (% of control), % at 25.6 µM | 86,000 compounds, 1.3% hits; in the data active = activity above about 200%;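 note: binding measured in presence of low estradiol as agonist stimulus; 0% = peptide alone without receptor and 100% = receptor with peptide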
Target sequence (P03372 whole entry, looked up, the tested form may be a part): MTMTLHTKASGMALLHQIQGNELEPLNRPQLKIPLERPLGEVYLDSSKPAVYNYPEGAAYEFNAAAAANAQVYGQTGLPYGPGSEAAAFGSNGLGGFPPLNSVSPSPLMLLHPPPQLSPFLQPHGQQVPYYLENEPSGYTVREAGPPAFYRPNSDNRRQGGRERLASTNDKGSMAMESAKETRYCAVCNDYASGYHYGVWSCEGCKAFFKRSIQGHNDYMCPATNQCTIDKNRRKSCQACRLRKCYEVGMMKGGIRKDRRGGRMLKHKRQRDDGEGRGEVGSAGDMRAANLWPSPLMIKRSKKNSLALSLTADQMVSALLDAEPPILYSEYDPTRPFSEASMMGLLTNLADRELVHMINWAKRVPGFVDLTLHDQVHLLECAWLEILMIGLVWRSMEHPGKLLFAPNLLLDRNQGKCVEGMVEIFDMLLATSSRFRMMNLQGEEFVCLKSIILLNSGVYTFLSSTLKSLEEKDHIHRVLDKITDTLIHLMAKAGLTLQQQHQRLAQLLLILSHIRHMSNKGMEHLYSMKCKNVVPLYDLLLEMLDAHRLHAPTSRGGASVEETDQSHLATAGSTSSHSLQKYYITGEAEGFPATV
MRP reversal: reverses drug resistance mediated by MRP. H69AR cells + 2 uM doxorubicin, CellTiter-Glo, 72 h. differential viability (reversal), % at 10 µM. 85,000 compounds, 0.04% hits. AID 602;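 active = viability drop by adding the cancer drug above about 55%, with treated viability meeting a 40% cutoff, limit read from the data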;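 note: viability without doxorubicin minus viability with 2 µM doxorubicin for each compound; larger differential means the compound sensitizes cells more to doxorubicin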
ERa coact inh: ER-alpha (human) coactivator binding inhibition; TR-FRET ER-alpha LBD / SRC-1 peptide, estradiol-bound; inhibition, % at 25.6 µM; 86,000 compounds, 1.7% hits; in the data active = inhibition above about 50%;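 note: 0% = receptor plus peptide control and 100% = peptide only without receptor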
Active calls of the source: *; · = not tested or not shown; [ ] = dose if it differs, or a comment.

SMILES | MRP-1 activ | ERb coact inh | ERa coact pot | MRP reversal | ERa coact inh
CCOc1ccc(Cl)cc1CSc1ncn[nH]1 | 4 | · | · | · | ·
O=C1NC(=O)C2(COC3(CCCC3)OC2)S1 | 4.8* | 10 | 74 | -1 | 10
CC(=O)NCCC(=O)Nc1nc(-c2cccs2)c(-c2cccs2)s1 | 0 | · | · | · | ·
CCc1nnc(NC(=O)CCC(=O)N2CCN(Cc3ccc(Cl)cc3)CC2)s1 | 6.3* | 16 | 89 | -10 | 11
Cc1nc(-c2ccc(O)c(O)c2)cs1 | 0 | 59* | 79 | -8 | 23
O=C(Nc1nc(-c2ccc(Oc3ccccc3)cc2)cs1)C1=COCCO1 | 7.1* | · | · | · | ·
CCOC(=O)c1sc(-c2ccccc2)cc1NC(=O)Nc1ccccc1 | 6.0* | · | · | · | ·
Cc1cc(NC(=O)CN2C(=O)NC3(CCCCC3C)C2=O)no1 (centres undefined) | -2 | · | · | · | ·
Cc1nn(CCO)c2nc(-c3cccs3)cc(C(F)(F)F)c12 | -1 | · | · | · | ·
O=c1cc(-c2ccccc2)c2c([nH]1)CCCC2 | -2 | -6 | 98 | 24 | -3
COc1ccc(CNC(=O)COC(=O)CCCOc2ccc(Cl)cc2Cl)cc1 | 4.9* | · | · | · | ·
CCCCCC(=O)N/N=C/c1cc(Br)c(O)c(OC)c1 | -3 | · | · | · | ·
CC1(C)CCCC(C)(C)N1CC(O)COCCOc1ccc(Br)cc1 (centres undefined) | -4 | · | · | · | ·
O=C(Nc1ccc2oc(-c3ccc4ccccc4c3)nc2c1)c1ccc2c(c1)OCCO2 | -4 | · | · | · | ·
Cc1cc(C)nc(NN2C(=O)/C(=C/c3ccc(O)cc3)SC2=S)n1 | 7.8* | · | · | · | ·
O=C1CC(N2CCC(O)(c3ccc(Br)cc3)CC2)C(=O)N1c1ccc(Cl)cc1 (centres undefined) | 6.3* | · | · | · | ·
CC(C)CC(CO)N1CCN(C(=O)c2cccc(C(F)(F)F)c2)CCC1=O (centres undefined) | 0 | · | · | · | ·
Cc1ccc(NC(=O)/C=C\C(=O)NCC(=O)O)cc1C | 0 | · | · | · | ·
CCn1c(=NC(=O)c2ccc(N3C(=O)CCC3=O)cc2)sc2c(OC)ccc(OC)c21 | -1 | 22 | 403* | -6 | 33
CN1CCN(CCN2CCn3c2nc2ccccc23)CC1 | -1 | 6 | 93 | -1 | -3
CCCCN(CCCC)C(=S)NC(=O)c1ccccc1Cl | -3 | · | · | · | ·
CCN1CCCC1CNC(=O)C1CCN(Cc2nc(-c3cccc(Br)c3)oc2C)CC1 (centres undefined) | -3 | -7 | 122 | 11 | -4
CN(CCC#N)C(=O)COC(=O)c1c2c(nc3ccccc13)/C(=C/c1ccco1)CC2 | -3 | · | · | · | ·
Cc1oc(-c2ccc(F)cc2)cc1-c1nn2c(-c3ccco3)nnc2s1 | · | 51*[fluorescence artefact?] | 83 | -5 | 82*[fluorescence artefact?]
COc1ccc(C)cc1NC(=O)CCCN1C(=S)NC(C)(C)CC1C (centres undefined) | -3 | · | · | · | ·
SMILES | MRP-1 activ | ERb coact inh | ERa coact pot | MRP reversal | ERa coact inh
COc1ccc(C(=O)Nc2ccc(Cl)cc2C(=O)N2CCCC(C)C2)cc1 (centres undefined) | -3 | · | · | · | ·
O=S(=O)(c1ccc2oc(-c3ccncc3)nc2c1)c1ccc2oc(-c3ccncc3)nc2c1 | · | 51*[fluorescence artefact?] | 237*[fluorescence artefact?] | -17 | 10
Cc1ccc(CC2SC(=O)NC2=O)cc1Cl (centres undefined) | 4.8* | 0 | 122 | 2 | -1
CN(C)CCCn1c(SCC(=O)N2c3ccccc3Sc3ccccc32)nc2ccccc2c1=O | -6 | · | · | · | ·
N#Cc1c(N)oc(-c2ccco2)c1-c1ccco1 | -3 | 55*[fluorescence artefact?] | 25 | -12 | 37
CCOC(=O)Cc1csc(NC(=O)c2c(-c3ccccc3)noc2C)n1 | 4.9* | 0 | 126 | 7 | -5
COn1c(SCc2ccc(C)cc2C)nc2ccccc2c1=O | -4 | -13 | 84 | -34 | -1
CCOC(=O)Cc1csc(NC(=O)CCCCCN2C(=O)c3cccc4cccc(c34)C2=O)n1 | · | 58*[fluorescence artefact?] | 127 | -14 | 69*[fluorescence artefact?]
COc1cccc(CNC(=O)c2nnn(CC(=O)Nc3ccc(C)c(C)c3)c2N)c1 | -2 | 13 | 287* | -24 | 36
